Potency, outcome and activity, negative = inhibition data for 41 molecules are collected here from PubChem BioAssay (Tox21).

Records with an inconclusive call do not appear. The source holds several records for some structures; these can differ, active in one and inactive in another. Activity calls are given as the source filed them. Unless noted, calls follow the shape of the full dose curve.

Assay [1] can be described thus: qHTS assay for small molecules that induce genotoxicity in human embryonic kidney cells expressing luciferase-tagged ATAD5 (AID 651632; active = well fitted curve in the direction sought with a large enough effect in the repeat runs; an effect the other way counts as inactive or inconclusive; also: % is scaled to controls: 0 for no effect and ±100 for the full control effect; nearly all actives have a fitted effect of over 15% in size). The essentials:
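HEK293T cells carrying a luciferase reporter tagged to ATAD5 were exposed to compound or DMSO vehicle for 16 hr at 37C, 5% CO2. Amplite was added, and after 30 min at room temperature luciferase activity was read as a marker of ATAD5 induction.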

Assay [2] can be described thus: qHTS assay for small molecules that induce genotoxicity in human embryonic kidney cells expressing luciferase-tagged ATAD5 - cell viability (AID 651634). Also: nearly all actives have a fitted effect of over 25% in size. Also: potency is read from the fitted curve at half-maximal effect. The method in brief:
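HEK293T cells expressing luciferase-tagged ATAD5 were exposed to compound or DMSO for 15.5 hr at 37C, 5% CO2. Viability was then read as live-cell protease activity by CellTiter-Fluor fluorescence after 30 min at 37C.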

A short description of assay [3]: qHTS assay for small molecule disruptors of the mitochondrial membrane potential - cell viability (AID 720634).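 Also: human HepG2 liver cancer cells; series mostly up to about 83 µM; % is scaled to controls: 0 for no effect and ±100 for the full control effect; nearly all actives have a fitted effect of over 20% in size.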 The method in brief: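 HepG2 cells seeded overnight at 37 C, then exposed to compound or DMSO for 1 hr at 37 C, 5% CO2. m-MPI dye added, then CellTiter-Glo for 30 min at room temperature; viability read as ATP luminescence.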
A short description of assay [4]: qHTS assay to test for compound auto fluorescence at 535 nm (green) in HepG2 cells (AID 720675; active = well fitted curve in the direction sought with a large enough effect in the repeat runs; an effect the other way counts as inactive or inconclusive; also: % is scaled to controls: 0 for no effect and ±100 for the full control effect).
Assay [5] in a line: qHTS assay to test for compound auto fluorescence at 535 nm (green) in HEK293 cells (AID 720680; active = well fitted curve in the direction sought with a large enough effect in the repeat runs; an effect the other way counts as inactive or inconclusive; also: % is scaled to controls: 0 for no effect and ±100 for the full control effect).
Assay [6] in a line: qHTS assay to test for compound auto fluorescence at 460 nm (blue) in HEK293 cell free culture (AID 720681; active = well fitted curve in the direction sought with a large enough effect in the repeat runs; an effect the other way counts as inactive or inconclusive; also: % is scaled to controls: 0 for no effect and ±100 for the full control effect). The essentials: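 Blue fluorescence (Ex 405/Em 460 nm, triamterene-equivalent) was read immediately after pin transfer of compound or DMSO into medium (DMEM, 10% FBS) without cells.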
A short description of assay [7]: qHTS assay to test for compound auto fluorescence at 535 nm (green) in HEK293 cell free culture (AID 720682; active = well fitted curve in the direction sought with a large enough effect in the repeat runs; an effect the other way counts as inactive or inconclusive; also: % is scaled to controls: 0 for no effect and ±100 for the full control effect). The essentials: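 No cells present: wells hold DMEM supplemented with 10% FBS, into which compound or vehicle is pinned. Green emission is then recorded (485 nm excitation, 535 nm emission) and scaled to fluorescein.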
Assay [8] in a line: qHTS assay to test for compound auto fluorescence at 590 nm (red) in HEK293 cell free culture (AID 720683; active = well fitted curve in the direction sought with a large enough effect in the repeat runs; an effect the other way counts as inactive or inconclusive; also: % is scaled to controls: 0 for no effect and ±100 for the full control effect). The essentials:
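Red-channel autofluorescence of compounds in culture medium (DMEM, 10% FBS), no cells, measured at 540/590 nm. Rose Bengal sodium is the reference fluorophore for equivalence.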

Assay [9] can be described thus: qHTS assay to test for compound auto fluorescence at 590 nm (red) in HepG2 cell free culture (AID 720684; active = well fitted curve in the direction sought with a large enough effect in the repeat runs; an effect the other way counts as inactive or inconclusive; also: % is scaled to controls: 0 for no effect and ±100 for the full control effect). The method in brief: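 Plate contents were MEM with 10% FBS plus test compound or DMSO, no cells. Fluorescence was recorded with 540 nm excitation and 590 nm emission.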
Assay [10] is described as follows: qHTS assay to test for compound auto fluorescence at 460 nm (blue) in HepG2 cell free culture (AID 720685; active = well fitted curve in the direction sought with a large enough effect in the repeat runs; an effect the other way counts as inactive or inconclusive; also: % is scaled to controls: 0 for no effect and ±100 for the full control effect). The essentials: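 Compound (23 nL) or DMSO pinned into cell-free MEM with 10% FBS; blue fluorescence read at 405/460 nm excitation/emission, expressed as auto-fluorescence equivalency to triamterene.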
Assay [11] in a line: qHTS assay for identifying genotoxic compounds that show differential cytotoxicity against isogenic chicken DT40 cell lines with known DNA damage response pathways - Rad54/Ku70 mutant cell line (AID 743015; active = well fitted curve in the direction sought with a large enough effect in the repeat runs; an effect the other way counts as inactive or inconclusive; also: potency is read from the fitted curve at half-maximal effect; nearly all actives have a fitted effect of over 60% in size).
Assay [12] can be described thus: qHTS assay to identify small molecule antagonists of the thyroid receptor (TR) signaling pathway (AID 743065; active = well fitted curve in the direction sought with a large enough effect in the repeat runs; an effect the other way counts as inactive or inconclusive; also: nearly all actives have a fitted effect of over 55% in size; also: potency is read from the fitted curve at half-maximal effect). The essentials:
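Antagonism measured as loss of luciferase signal in GH3 cells stably carrying a TRE-luciferase reporter, co-treated with compound and T3 (1 nM final) for 23.5 h at 37 C. Viability was read in the same well by CellTiter-Fluor.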

Assay [13] in a line: qHTS assay to identify small molecule antagonists of the estrogen receptor alpha (ER-alpha) signaling pathway using the BG1 cell line - cell viability counter screen (AID 743081; active = well fitted curve in the direction sought with a large enough effect in the repeat runs; an effect the other way counts as inactive or inconclusive;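 also: compound given together with 17beta-estradiol as the ER stimulus; series mostly up to about 70 µM; % is scaled to controls: 0 for no effect and ±100 for the full control effect; nearly all actives have a fitted effect of over 45% in size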).
The next assay has as its target Aromatase (Homo sapiens) (UniProt P11511). Put plainly: qHTS assay to identify aromatase inhibitors (AID 743083; active = well fitted curve in the direction sought with a large enough effect in the repeat runs; an effect the other way counts as inactive or inconclusive; also: series mostly up to about 70 µM; % is scaled to controls: 0 for no effect and ±100 for the full control effect; nearly all actives have a fitted effect of over 55% in size).
Assay [14] can be described thus: qHTS assay to identify aromatase inhibitors - cell viability counter screen (AID 743084; active = well fitted curve in the direction sought with a large enough effect in the repeat runs; an effect the other way counts as inactive or inconclusive;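 also: cells stimulated with testosterone during compound exposure; % is scaled to controls: 0 for no effect and ±100 for the full control effect; nearly all actives have a fitted effect of over 55% in size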).
The nature of assay [15]: qHTS assay to identify small molecule that activate the aryl hydrocarbon receptor (AhR) signaling pathway - cell viability counter screen (AID 743086; active = well fitted curve in the direction sought with a large enough effect in the repeat runs; an effect the other way counts as inactive or inconclusive;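 also: HepG2 liver cells carrying the AhR DRE luciferase reporter; series mostly up to about 70 µM; % is scaled to controls: 0 for no effect and ±100 for the full control effect; nearly all actives have a fitted effect of over 45% in size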). The method in brief:
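Cytotoxicity counter screen: CellTiter-Fluor signal (30 min, 37 C) in 4000 HepG2 cells/well carrying the DRE-luciferase reporter, following 24 h compound exposure at 37 C.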

A short description of assay [16]: qHTS assay to identify small molecule antagonists of the androgen receptor (AR) signaling pathway using the MDA cell line - cell viability counter screen (AID 743041; active = well fitted curve in the direction sought with a large enough effect in the repeat runs; an effect the other way counts as inactive or inconclusive; also: nearly all actives have a fitted effect of over 45% in size; also: potency is read from the fitted curve at half-maximal effect). The essentials: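 R1881-driven MDA-kb2 AR-luc cells, 3,000/well, were dosed with library compounds for 16 h; cell health came from CellTiter-Fluor fluorescence in the reporter wells.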
The target of assay [17] is Aryl hydrocarbon receptor (Homo sapiens) (UniProt P35869). The assay can be described thus: qHTS assay to identify small molecule that activate the aryl hydrocarbon receptor (AhR) signaling pathway (AID 743085; active = well fitted curve in the direction sought with a large enough effect in the repeat runs; an effect the other way counts as inactive or inconclusive;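 also: HG2L7.5c1 human HepG2 liver cells with stably integrated DRE-driven firefly reporter; series mostly up to about 70 µM; % is scaled to controls: 0 for no effect and ±100 for the full control effect; nearly all actives have a fitted effect of over 15% in size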). The method in brief: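 Compounds were tested in HepG2 hepatocellular carcinoma cells harbouring a stably integrated luciferase gene under control of 20 DREs. Increased reporter signal after 24 h treatment at 37C was taken as AhR activation.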

A short description of assay [18]: qHTS assay to identify small molecule phospholipidosis (PLD) inducers (AID 1259344; active = well fitted curve in the direction sought with a large enough effect; an effect the other way counts as inactive or inconclusive; also: % is scaled to controls: 0 for no effect and ±100 for the full control effect). The method in brief: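 Fluorescent phospholipid staining (LipidTOX Red) measured by automated microscopy in fixed HepG2 cells after 24 h treatment; nuclei counterstained with Hoechst 33342; amiodarone as reference inducer.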
In assay [19] the target is Acetylcholinesterase (Homo sapiens) (UniProt P22303). The assay can be described thus: Acetylcholinesterase (AChE) small molecule antagonists: colormetric cell-based qHTS assay (AID 1347395). Also: nearly all actives have a fitted effect of over 30% in size. Also: potency is read from the fitted curve at half-maximal effect. The essentials:
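Cells (SH-SY5Y, 2,000 per well) are seeded and left overnight at 37 C. Compound is added for 30 min, then DTNB and acetylthiocholine for a further 90 min at 37 C before absorbance-based thiocholine detection.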

Chain of Acetylcholinesterase (Homo sapiens) (P22303 whole entry, looked up): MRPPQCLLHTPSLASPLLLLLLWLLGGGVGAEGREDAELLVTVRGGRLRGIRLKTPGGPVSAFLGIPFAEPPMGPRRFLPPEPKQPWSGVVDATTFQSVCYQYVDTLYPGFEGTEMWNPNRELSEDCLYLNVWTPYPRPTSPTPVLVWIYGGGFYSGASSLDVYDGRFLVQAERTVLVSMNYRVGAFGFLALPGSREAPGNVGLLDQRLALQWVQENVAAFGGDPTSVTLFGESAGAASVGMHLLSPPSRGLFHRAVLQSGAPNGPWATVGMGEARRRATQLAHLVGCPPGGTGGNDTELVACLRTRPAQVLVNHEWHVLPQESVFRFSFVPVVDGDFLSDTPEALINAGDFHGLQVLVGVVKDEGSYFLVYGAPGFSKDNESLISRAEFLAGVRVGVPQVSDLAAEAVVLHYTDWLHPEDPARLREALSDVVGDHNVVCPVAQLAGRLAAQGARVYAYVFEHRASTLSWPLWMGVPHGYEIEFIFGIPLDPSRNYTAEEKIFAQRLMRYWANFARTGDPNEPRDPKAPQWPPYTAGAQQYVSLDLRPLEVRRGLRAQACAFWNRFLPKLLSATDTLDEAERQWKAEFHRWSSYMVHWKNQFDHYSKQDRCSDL
Chain of Aromatase (Homo sapiens) (P11511 whole entry, looked up): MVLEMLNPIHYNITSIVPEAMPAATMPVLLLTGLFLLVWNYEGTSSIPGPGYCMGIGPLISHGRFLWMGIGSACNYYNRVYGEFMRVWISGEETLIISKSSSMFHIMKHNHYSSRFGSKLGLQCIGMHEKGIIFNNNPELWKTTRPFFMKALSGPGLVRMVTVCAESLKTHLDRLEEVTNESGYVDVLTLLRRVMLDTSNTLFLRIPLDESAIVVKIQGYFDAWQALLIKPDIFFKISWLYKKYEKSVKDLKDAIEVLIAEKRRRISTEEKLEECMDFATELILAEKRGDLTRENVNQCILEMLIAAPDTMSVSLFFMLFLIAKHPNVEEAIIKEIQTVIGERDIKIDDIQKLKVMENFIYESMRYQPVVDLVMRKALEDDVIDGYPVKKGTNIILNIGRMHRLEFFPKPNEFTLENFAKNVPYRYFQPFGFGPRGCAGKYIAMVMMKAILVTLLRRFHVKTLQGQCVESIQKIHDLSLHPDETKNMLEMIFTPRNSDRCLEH
Chain of Aryl hydrocarbon receptor (Homo sapiens) (P35869 whole entry, looked up): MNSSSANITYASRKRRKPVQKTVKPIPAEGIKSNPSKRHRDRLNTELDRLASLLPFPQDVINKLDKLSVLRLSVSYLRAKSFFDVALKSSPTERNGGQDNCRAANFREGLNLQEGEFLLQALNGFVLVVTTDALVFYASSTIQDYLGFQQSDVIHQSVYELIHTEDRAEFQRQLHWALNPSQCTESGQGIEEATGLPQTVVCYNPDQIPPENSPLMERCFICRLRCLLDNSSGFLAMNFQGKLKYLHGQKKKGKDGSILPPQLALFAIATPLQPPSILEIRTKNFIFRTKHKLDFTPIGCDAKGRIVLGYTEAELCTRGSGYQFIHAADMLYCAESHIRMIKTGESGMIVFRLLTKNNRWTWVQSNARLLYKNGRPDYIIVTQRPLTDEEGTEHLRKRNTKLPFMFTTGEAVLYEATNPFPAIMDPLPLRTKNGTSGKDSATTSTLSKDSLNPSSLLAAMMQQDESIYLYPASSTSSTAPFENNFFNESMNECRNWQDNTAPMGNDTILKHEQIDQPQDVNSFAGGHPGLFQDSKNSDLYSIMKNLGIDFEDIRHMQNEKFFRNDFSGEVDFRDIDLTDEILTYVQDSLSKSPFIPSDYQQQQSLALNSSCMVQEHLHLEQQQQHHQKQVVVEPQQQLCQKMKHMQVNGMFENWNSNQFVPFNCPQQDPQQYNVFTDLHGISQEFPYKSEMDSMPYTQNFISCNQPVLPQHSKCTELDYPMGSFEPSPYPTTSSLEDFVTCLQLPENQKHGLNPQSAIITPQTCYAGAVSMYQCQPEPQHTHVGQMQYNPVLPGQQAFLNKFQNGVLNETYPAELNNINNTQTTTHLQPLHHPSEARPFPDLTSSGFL

Regarding `CC(=O)O[C@H]1C[C@H](O[C@H]2[C@@H](O)C[C@H](O[C@H]3[C@@H](O)C[C@H](O[C@H]4CC[C@@]5(C)[C@H](CC[C@@H]6[C@@H]5C[C@@H](O)[C@]5(C)[C@@H](C7=CC(=O)OC7)CC[C@]65O)C4)O[C@@H]3C)O[C@@H]2C)O[C@H](C)[C@H]1O[C@@H]1O[C@H](CO)[C@@H](O)[C@H](O)[C@H]1O`, the Potency entry in assay [1], in assay [3], in assay [4], in assay [5], in assay [6] and in assay [7] was “inactive” in each case. Moreover, the Potency result (in [10]; in assay [12]; in assay [13]; in the assay with Aromatase (Homo sapiens); in assay [14]; in assay [15]) was “inactive” each time. For the same molecule, the Potency was 0.168 µM (active) in [2] and 0.668 µM (active) in assay [11]. The molecule was called inactive in assay [8] and in assay [9].

Take `O.O.O.O=C([O-])C(O)C(O)C(=O)[O-].O=C([O-])C(O)C(O)C(=O)[O-].[K+].[K+].[Sb].[Sb]` (centres undefined): the Potency result in assay [1], in assay [3], in assay [4], in assay [5], in assay [6] and in assay [7] was “inactive” throughout. Also, the Potency result in [10], in [13], in [14], in assay [17], in assay [15] and in assay [18] was “inactive” in each case. Also, the outcome in assay [8] and in assay [9] was inactive. In addition, the Potency was 11.9 µM (active) in [11] and 18.8 µM (active) in assay [16].

`O=C1c2ccccc2C(=O)N1CCc1noc(-c2ccc(CN3CCCCCC3)s2)n1`: in assay [19], the Potency was 6.51 µM (active).

Regarding `CC(=O)O[C@]1(C(C)=O)CC[C@H]2[C@@H]3C=C(Cl)C4=CC(=O)[C@@H]5C[C@@H]5[C@]4(C)[C@H]3CC[C@@]21C`, in assay [19], the Potency result is “inactive”.

Take `CCN[C@@H]1C[C@H](N)[C@@H](OC2OC(CN)=CCC2N)[C@H](O)[C@H]1O[C@H]1OC[C@](C)(O)[C@H](NC)[C@H]1O` (some centres undefined): the activity, negative = inhibition in [19] was 0.264% [at 0.435 µM] (inactive).

`C=CC(C)(C)CC(=O)OC`: the Potency result in assay [19] is “inactive”.

Turning to `CCCC(=O)Nc1ccc(OCC(O)CNC(C)C)c(C(C)=O)c1` (centres undefined), the Potency result in [19] is “inactive”.

On to `CC(C)(C)c1ccc(C(O)CCCN2CCC(C(O)(c3ccccc3)c3ccccc3)CC2)cc1` (centres undefined), for which, in assay [19], the Potency result was “inactive”.

Take `CCN(CC)CCO[C@H]1CC[C@@]2(C)C(=CC[C@@H]3[C@@H]2CC[C@]2(C)C(=O)CC[C@@H]32)C1`: the Potency result in [1], in assay [2], in [3], in [4], in assay [5] and in assay [6] was “inactive” throughout. Moreover, the Potency entry (in assay [7]; in assay [10]; in assay [16]; in assay [13]; in the assay with Aromatase (Homo sapiens); in assay [14]) was “inactive” throughout. The Potency entry in [17] and in assay [15] was “inactive” throughout. The result in assay [8] and in assay [9] was inactive. Also, the values for the Potency in assay [11] and in [12] were 1.33 µM (active) and 21.1 µM (active), respectively.

For `CN(C)C(=O)C(CCN1CCC(O)(c2ccc(Cl)cc2)CC1)(c1ccccc1)c1ccccc1`, the Potency entry in assay [19] is “inactive”.

Regarding `CCCOCCC`, the Potency entry in assay [19] was “inactive”.

For the molecule `COC(=O)C1=C(C)NC(C)=C(C(=O)OC)C1c1ccccc1[N+](=O)[O-]`, the Potency entry in assay [19] was “inactive”.

In the case of `O=S(=O)(O)CCCN1CCOCC1`, the Potency entry in [19] is “inactive”.

In the case of `N#[N+]c1ccc2c(S(=O)(=O)[O-])cccc2c1O`, in assay [19], the Potency entry is “inactive”.

Regarding `Nc1cc(Cl)c(N)c(Cl)c1`, the Potency in assay [19] is 79 µM (active) and inactive.

With `CCCCC1C(=O)N(c2ccccc2)N(c2ccccc2)C1=O`, the Potency result in assay [19] was “inactive”.

Consider `CCCC(=O)c1cc(O)c(O)cc1O`, for which the Potency result in assay [19] is “inactive”.

For the molecule `O=C(O)CC(=O)O`, in assay [19], the Potency entry is “inactive”.

On to `CC(C)(C)NC(=O)[C@@H]1C[C@@H]2CCCC[C@@H]2CN1C[C@@H](O)[C@H](Cc1ccccc1)NC(=O)[C@H](CC(N)=O)NC(=O)c1ccc2ccccc2n1`, for which, in assay [19], the Potency result is “inactive”.

Regarding `C[C@@H](N)C(=O)O`, the Potency entry in assay [19] was “inactive”.

As to `CN1CCN(C2=Nc3cc(Cl)ccc3Nc3ccccc32)CC1`, the Potency result in assay [19] is “inactive”.

For `O=C(O)c1cc(=O)[nH]c(=O)[nH]1`, the Potency entry in assay [19] is “inactive”.

`CN(C)C(=O)C1(N2CCCCC2)CCN(CC[C@@]2(c3ccc(Cl)c(Cl)c3)CN(C(=O)c3ccccc3)CCO2)CC1`: the Potency in [19] was 33.2 µM (active).

Take `COC(=O)C1=C(C)NC(C)=C(C(=O)OCCN(C)Cc2ccccc2)C1c1cccc([N+](=O)[O-])c1` (centres undefined): in assay [19], the Potency entry is “inactive”.

`N[C@@H](Cc1ccc(O)cc1)C(=O)O`: the activity, negative = inhibition in assay [19] is -0.421% [at 10.5 µM] (inactive).

In the case of `CCOC(=O)c1c(N)sc2c1CCN(Cc1ccccc1)C2`, the Potency in assay [19] was 12.3 µM (active).

Regarding `O=S(=O)(O)c1cc(O)c(O)c(S(=O)(=O)O)c1`, the Potency entry in assay [19] is “inactive”.

For the molecule `CCC(COC(=O)CCS)(COC(=O)CCS)COC(=O)CCS`, the Potency result in assay [19] is “inactive”.

`NCc1ccccc1Sc1ccccc1CO`: the Potency entry in assay [19] is “inactive”.

In the case of `COc1ccc(-c2nc3ccc(C4=NNC(=O)CC4C)cc3[nH]2)cc1` (centres undefined), the Potency result in assay [19] is “inactive”.

Consider `CN(C)CCCN1c2ccccc2Sc2ccc(C(F)(F)F)cc21`, for which the Potency result in assay [19] is “inactive”.

Take `CC(=O)OCC(=O)[C@@]1(O)CC[C@H]2[C@@H]3CCC4=CC(=O)C=C[C@]4(C)[C@H]3[C@@H](O)C[C@@]21C`: in [19], the Potency entry is “inactive”.

In the case of `O=C(O)[C@H](O)[C@@H](O)[C@H](O)[C@H](O)CO`, in assay [19], the Potency result was “inactive”.

`CCOC(=O)N1CCC(=C2c3ccc(Cl)cc3CCc3cccnc32)CC1`: the Potency entry in [19] is “inactive”.

`Cc1ccc(Br)cc1`: in assay [19], the Potency result was “inactive”.

In the case of `CCC(=O)OCCC(C)CCC=C(C)C` (centres undefined), in assay [19], the Potency result is “inactive”.

Turning to `NCCNCCNCCNCCN`, in assay [19], the Potency is 79.3 µM (active) and the activity, negative = inhibition was 4.34% [at 10.5 µM] (inactive).

Regarding `Brc1cc(Oc2cc(Br)c(Br)c(Br)c2Br)c(Br)c(Br)c1Br`, the Potency entry in assay [19] is “inactive”.

On to `COc1ccc(OC)c(C(O)CNC(=O)CN)c1` (centres undefined), for which the Potency result in assay [19] was “inactive”.

`c1ccc2c(c1)CCc1ccccc1N2`: the Potency result in assay [19] was “inactive”.

On to `C/C=C(\C)C(=O)OCCc1ccccc1`, for which the Potency entry in assay [19] is “inactive”.
